Measured values as given in PubChem BioAssay AID619 (University of Pittsburgh Molecular Library Screening Center, 2007).
Screen size: about 97,000 compounds; about 520 (0.54%) were called active. The sample as a whole holds a higher share of actives than the screen did. A number with no mark means an inactive call.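 Rule for the calls: active = inhibition of 50% or more in the single-concentration screen; inactive = inhibition below 50%.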

Target: Serine/threonine-protein kinase PLK1 (Homo sapiens) (UniProt P53350)
Sequence (P53350 whole entry, looked up): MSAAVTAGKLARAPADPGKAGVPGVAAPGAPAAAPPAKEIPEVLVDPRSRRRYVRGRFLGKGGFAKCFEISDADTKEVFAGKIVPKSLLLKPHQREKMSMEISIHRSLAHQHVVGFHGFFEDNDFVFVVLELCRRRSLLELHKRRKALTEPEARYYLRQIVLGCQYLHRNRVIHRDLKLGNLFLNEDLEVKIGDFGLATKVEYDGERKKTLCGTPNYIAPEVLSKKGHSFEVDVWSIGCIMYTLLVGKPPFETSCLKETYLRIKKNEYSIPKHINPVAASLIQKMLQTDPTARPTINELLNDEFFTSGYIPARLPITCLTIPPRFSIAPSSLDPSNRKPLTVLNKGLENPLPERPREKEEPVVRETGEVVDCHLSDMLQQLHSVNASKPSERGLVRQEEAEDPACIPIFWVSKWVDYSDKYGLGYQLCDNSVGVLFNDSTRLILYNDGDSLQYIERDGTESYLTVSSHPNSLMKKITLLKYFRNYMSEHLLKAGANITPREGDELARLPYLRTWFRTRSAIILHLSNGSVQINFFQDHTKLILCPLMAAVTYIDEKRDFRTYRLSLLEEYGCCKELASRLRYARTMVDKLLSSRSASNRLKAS
Assay: human PLK1 kinase inhibitors, primary screen, biochemical, TR-FRET (AID 619);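 note: 0% = DMSO max control and 100% = H-89 dihydrochloride min control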
Conditions: recombinant PLK1 kinase, TR-FRET peptide phosphorylation; at 10 µM; stronger effect = higher value

Question: How did the inhibition turn out when `O=C1c2ccccc2C(=O)N1CC1c2ccccc2CCN1S(=O)(=O)c1ccccc1` (stereo not given) was run?
Answer: -13.2%

Question: For `C=CCn1c(SCc2c(C(=O)OC)sc(N)c2C(=O)OC)nnc1-c1ccc(Cl)cc1`, which inhibition is on record?
Answer: 0.32%

Question: How did the inhibition turn out when `COc1cc(OC)cc(-c2cc3nc(C4CCN(C(=O)OC(C)(C)C)CC4)cc(=O)n3[nH]2)c1` was run?
Answer: -8.81%

Question: How did the inhibition turn out when `COc1ccc(-n2cnc3cc(NCc4ccco4)ccc32)cc1` was run?
Answer: -1.91%

Question: With `COc1ccc(CCN2C(=O)C3CC=C(C)CC3C2=O)cc1OC` (stereo not given) as the compound, how does the inhibition read?
Answer: -10.2%

Question: How did the inhibition turn out when `CCN(CC)Cc1cc(C(C)=O)ccc1O` was run?
Answer: -5.02%

Question: `COc1ccc(/C=C/C(=O)Nc2c(C)nn(C)c2C)cc1COc1ccc(Br)cc1` was tested. Which inhibition did it give?
Answer: -7.02%

Question: Which inhibition does the source give for `CCCC(C(=O)n1nc(C)cc1C)C(NS(=O)(=O)c1ccc(C)cc1)c1ccccc1` (stereo not given) here?
Answer: -12%

Question: For `O=C(Cn1cncn1)N/N=C/c1c2ccccc2cc2ccccc12`, which inhibition is on record?
Answer: -1.05%

Question: For `COc1nc(-c2ccc(Cl)cc2)ccc1-c1noc(-c2cccs2)n1`, which inhibition is on record?
Answer: -90.7%

Question: `CC(=O)Nc1cccc(NC(=O)c2c(-c3ccccc3)noc2C)c1` was tested. Which inhibition did it give?
Answer: -5.51%

Question: Which inhibition does the source give for `CCCCNc1nc2c(c(=O)[nH]c(=O)n2C)n1CCOc1ccccc1` here?
Answer: -13.6%

Question: `Cc1ccc(Nc2nc(C)cc(C)c2C(N)=O)cc1` was tested. Which inhibition did it give?
Answer: -8.3%

Question: With `Cc1ccc(N2C(=O)S/C(=C/c3cn(C)c4ccccc34)C2=O)cc1` as the compound, how does the inhibition read?
Answer: -7.68%

Question: For `Cn1nc(-c2ccccc2)c(CSc2cccc(Cl)c2)c1Cl`, which inhibition is on record?
Answer: -5.77%

Question: With `CCOC(=O)Cc1csc(NC(NC(=O)OCC)(C(F)(F)F)C(F)(F)F)n1` as the compound, how does the inhibition read?
Answer: -10.9%

Question: For `O=C(Nc1ccccc1Cl)O/N=C(/c1ccccc1)c1ccccn1`, which inhibition is on record?
Answer: -2.38%

Question: `COc1cc(OC)c(-n2c(C)cc(C=O)c2C)cc1Cl` was tested. Which inhibition did it give?
Answer: -6.8%

Question: Which inhibition does the source give for `COCCCNC(=O)CN1CCN(Cc2ccccc2Cl)C1=O` here?
Answer: -2.49%

Question: With `Cc1cc(OCCOc2cccc3cccnc23)c(C)cc1Cl` as the compound, how does the inhibition read?
Answer: -13.9%

Question: Which inhibition does the source give for `CCOC(=O)C1=C(C)NC2=C(C(=O)CC(C)(C)C2)C1c1ccsc1` (stereo not given) here?
Answer: -9.3%

Question: For `O=C(/C=C/Nc1ccccc1OC(F)(F)F)C(F)(F)F`, which inhibition is on record?
Answer: -3.23%

Question: For `C/C(=N/NC(=O)c1ccc(NC(=O)c2ccc(F)cc2)cc1)c1ccccc1`, which inhibition is on record?
Answer: -9.91%

Question: Which inhibition does the source give for `CCc1ccccc1NC(=O)c1cccs1` here?
Answer: -6.58%

Question: With `N#CCCN(CCC#N)c1nnc(-c2ccccc2)s1` as the compound, how does the inhibition read?
Answer: -13.8%

Question: Which inhibition does the source give for `COc1ccc(-c2nnc(SCC(=O)NC3CCCCC3)o2)cc1OC` here?
Answer: -12.8%

Question: `CC(Oc1ccc(F)cc1F)C(=O)/C=C/N(C)C` (stereo not given) was tested. Which inhibition did it give?
Answer: 0.09%

Question: With `Cc1ccc(S(=O)(=O)NCC(=O)N2CCN(c3ccccn3)CC2)cc1` as the compound, how does the inhibition read?
Answer: -12%

Question: For `CC1CN(c2cc(=O)n(-c3cccc(Br)c3)c(=O)[nH]2)CC(C)O1` (stereo not given), which inhibition is on record?
Answer: -9.28%

Question: For `CC(C)(C)N1CC(c2nc3ccccc3n2Cc2ccc(F)cc2)CC1=O` (stereo not given), which inhibition is on record?
Answer: -8.27%

Question: How did the inhibition turn out when `N#CC1=C(N)N(c2ccccc2)C2=C(C(=O)CCC2)C1c1ccccc1` (stereo not given) was run?
Answer: -9.12%

Question: Which inhibition does the source give for `Oc1ccc(-c2onc3ccc(Cl)cc23)cc1` here?
Answer: 7.69%

Question: For `Cc1ccc(C2=CSC3=NS(=O)(=O)CCN23)cc1C`, which inhibition is on record?
Answer: -12.2%

Question: Which inhibition does the source give for `Cc1cc(C)c2c3c(sc2n1)C(c1ccccc1)C(C#N)=C(N)O3` (stereo not given) here?
Answer: -9.36%

Question: For `c1cncc(-c2nnc3n2C2(CCCCC2)Cc2ccccc2-3)c1`, which inhibition is on record?
Answer: -8.5%

Question: For `CCn1c(SCC(=O)Nc2ccc(OC)c(OC)c2)nnc1-c1c[nH]c2ccccc12`, which inhibition is on record?
Answer: -21.5%

Question: `COc1ccc(-c2cc(C3CCN(c4ncccc4[N+](=O)[O-])CC3)[nH]n2)cc1` was tested. Which inhibition did it give?
Answer: -0.7%

Question: How did the inhibition turn out when `CN1CCN(c2ccc([N+](=O)[O-])c(Sc3nc4ccccc4[nH]3)c2)CC1` was run?
Answer: -5.67%

Question: For `CCN1C(=O)C(CC(=O)Nc2cc(C)ccc2C)SC1=Nc1ccc(S(N)(=O)=O)cc1` (stereo not given), which inhibition is on record?
Answer: -2.89%

Question: For `CCc1nnc(NC(=O)c2cccs2)s1`, which inhibition is on record?
Answer: 60.3% (active)

Question: For `O=C(Nc1ccc2c(c1)CCC2)c1cccc(S(=O)(=O)N2CCN(c3ccc(F)cc3)CC2)c1`, which inhibition is on record?
Answer: -5.86%

Question: How did the inhibition turn out when `COc1ccc(C(C#N)N2N=C(C)CC2(C)C)cc1` (stereo not given) was run?
Answer: -2.1%

Question: For `Cc1cccc(N2C(=O)SC(N(CC(=O)O)c3cccc(C)c3)C2=O)c1` (stereo not given), which inhibition is on record?
Answer: 68.7% (active)

Question: How did the inhibition turn out when `COc1ccc(-c2nc(CS(=O)CC(=O)NCc3cccnc3)c(C)o2)cc1OC` (stereo not given) was run?
Answer: 78.2% (active)

Question: Which inhibition does the source give for `COc1ccc(-c2nc(CS(=O)CC(=O)N3CCc4ccccc4C3)c(C)o2)cc1` (stereo not given) here?
Answer: -0.36%

Question: With `CCOc1ccccc1C1CC(c2ccccc2)Nc2nc(N)nn21` (stereo not given) as the compound, how does the inhibition read?
Answer: 64% (active)

Question: For `CN(C)/C=C/C(=O)c1ccccc1F`, which inhibition is on record?
Answer: -7.63%

Question: For `O=S(=O)(c1cnccc1N1CCN(/N=C/c2ccc(Br)cc2)CC1)N1CCCCC1`, which inhibition is on record?
Answer: -2.5%

Question: With `CCOc1[nH]n(-c2ccc(Cl)cc2)c(=O)c1C=Nc1ccc(O)cc1` as the compound, how does the inhibition read?
Answer: -12.9%

Question: Which inhibition does the source give for `CC1CCN(S(=O)(=O)c2ccc(S(=O)(=O)NCc3ccco3)cc2)CC1` here?
Answer: -3.69%

Question: How did the inhibition turn out when `Cc1cccc(C(=O)Nc2ccccc2-c2nnn(CC(=O)Nc3ccc4c(c3)OCCO4)n2)c1` was run?
Answer: -19.8%

Question: How did the inhibition turn out when `Cc1cc(C)c2nc(NC(=O)C3CCCO3)sc2c1` (stereo not given) was run?
Answer: -2.38%

Question: For `Cc1ccc(CS(=O)(=O)CCC(=O)NC2CC2)cc1`, which inhibition is on record?
Answer: -7.25%

Question: How did the inhibition turn out when `CC(=O)c1cnn(-c2cc(Oc3ccc(F)cc3)ncn2)c1C` was run?
Answer: -5.47%

Question: Which inhibition does the source give for `O=C(c1cccc(F)c1)N1CCC(O)(c2cccnc2)CC1` here?
Answer: -11.3%

Question: Which inhibition does the source give for `COCC(=O)Nc1ccc(Br)cc1` here?
Answer: 2.4%

Question: `CC1(C)Cc2c(sc3nc(SCC(=O)NCc4ccccc4)n(-c4ccccc4)c(=O)c23)CS1` was tested. Which inhibition did it give?
Answer: -3.27%

Question: For `CCOC(=O)N1CCN(Cc2nc(N)nc(Nc3ccc(C)cc3)n2)CC1`, which inhibition is on record?
Answer: -13.1%

Question: Which inhibition does the source give for `CCC(=O)NNc1cc(=O)c2c(=O)n(C)c(=O)n(C)c2[nH]1` here?
Answer: -9.06%

Question: `Cc1nc2nc(C)c(CCC(=O)N3CCN(c4ccccc4)CC3)c(C)n2n1` was tested. Which inhibition did it give?
Answer: 4.83%
